SMILES strings stand for the structures. The whole screen tested about 360,000 compounds, of which about 1,400 (0.39%) were called active. The sample as a whole holds a higher share of actives than the screen did. Unmarked numbers belong to inactive results. No stated cut-off is given here; in the data, active means inhibition above about 5% (passing the limit was not always enough); inactive means the rest.

The target in this assay is Tyrosine-protein kinase ABL1 (Homo sapiens) + Ras and Rab interactor 1 (Homo sapiens) (UniProt P00519+Q13671). Kind of assay: disruptors of human Abl and Rin1 association – biochemical, TR-FRET, primary screen (AID 588664). Particulars: TR-FRET Rin1/Abl binding, at 7.35 µM, active compounds read high.
Chain of Tyrosine-protein kinase ABL1 (Homo sapiens) + Ras and Rab interactor 1 (Homo sapiens) (P00519 whole entry, looked up): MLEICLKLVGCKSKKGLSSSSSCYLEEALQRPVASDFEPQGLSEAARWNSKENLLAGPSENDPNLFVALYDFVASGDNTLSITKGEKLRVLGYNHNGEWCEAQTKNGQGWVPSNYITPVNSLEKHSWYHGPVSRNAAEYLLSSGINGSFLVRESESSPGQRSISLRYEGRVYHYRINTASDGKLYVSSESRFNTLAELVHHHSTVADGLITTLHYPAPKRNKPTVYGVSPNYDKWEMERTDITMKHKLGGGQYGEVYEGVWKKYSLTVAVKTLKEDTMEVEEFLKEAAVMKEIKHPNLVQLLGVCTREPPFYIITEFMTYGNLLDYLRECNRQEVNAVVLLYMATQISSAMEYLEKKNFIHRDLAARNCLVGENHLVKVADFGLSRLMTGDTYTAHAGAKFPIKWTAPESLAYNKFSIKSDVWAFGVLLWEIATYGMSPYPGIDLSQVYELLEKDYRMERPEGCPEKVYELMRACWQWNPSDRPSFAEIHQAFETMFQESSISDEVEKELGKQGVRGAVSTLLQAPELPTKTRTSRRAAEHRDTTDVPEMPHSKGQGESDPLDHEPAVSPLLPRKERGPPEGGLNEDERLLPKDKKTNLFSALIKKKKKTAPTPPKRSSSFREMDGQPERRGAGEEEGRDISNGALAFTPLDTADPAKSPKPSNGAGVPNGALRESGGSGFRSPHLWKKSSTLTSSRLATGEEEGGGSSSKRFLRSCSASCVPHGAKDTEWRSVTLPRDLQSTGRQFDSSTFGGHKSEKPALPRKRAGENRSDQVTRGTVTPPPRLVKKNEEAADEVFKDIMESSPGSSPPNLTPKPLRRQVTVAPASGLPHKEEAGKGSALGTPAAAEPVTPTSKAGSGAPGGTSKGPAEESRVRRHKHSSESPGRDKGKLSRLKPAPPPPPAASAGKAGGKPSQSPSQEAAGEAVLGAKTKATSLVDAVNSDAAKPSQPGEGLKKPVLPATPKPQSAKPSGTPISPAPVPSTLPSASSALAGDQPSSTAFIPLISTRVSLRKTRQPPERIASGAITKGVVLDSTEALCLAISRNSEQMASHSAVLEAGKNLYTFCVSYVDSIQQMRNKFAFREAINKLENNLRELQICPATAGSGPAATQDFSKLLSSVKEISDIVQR
Chain of Tyrosine-protein kinase ABL1 (Homo sapiens) + Ras and Rab interactor 1 (Homo sapiens) (Q13671 whole entry, looked up): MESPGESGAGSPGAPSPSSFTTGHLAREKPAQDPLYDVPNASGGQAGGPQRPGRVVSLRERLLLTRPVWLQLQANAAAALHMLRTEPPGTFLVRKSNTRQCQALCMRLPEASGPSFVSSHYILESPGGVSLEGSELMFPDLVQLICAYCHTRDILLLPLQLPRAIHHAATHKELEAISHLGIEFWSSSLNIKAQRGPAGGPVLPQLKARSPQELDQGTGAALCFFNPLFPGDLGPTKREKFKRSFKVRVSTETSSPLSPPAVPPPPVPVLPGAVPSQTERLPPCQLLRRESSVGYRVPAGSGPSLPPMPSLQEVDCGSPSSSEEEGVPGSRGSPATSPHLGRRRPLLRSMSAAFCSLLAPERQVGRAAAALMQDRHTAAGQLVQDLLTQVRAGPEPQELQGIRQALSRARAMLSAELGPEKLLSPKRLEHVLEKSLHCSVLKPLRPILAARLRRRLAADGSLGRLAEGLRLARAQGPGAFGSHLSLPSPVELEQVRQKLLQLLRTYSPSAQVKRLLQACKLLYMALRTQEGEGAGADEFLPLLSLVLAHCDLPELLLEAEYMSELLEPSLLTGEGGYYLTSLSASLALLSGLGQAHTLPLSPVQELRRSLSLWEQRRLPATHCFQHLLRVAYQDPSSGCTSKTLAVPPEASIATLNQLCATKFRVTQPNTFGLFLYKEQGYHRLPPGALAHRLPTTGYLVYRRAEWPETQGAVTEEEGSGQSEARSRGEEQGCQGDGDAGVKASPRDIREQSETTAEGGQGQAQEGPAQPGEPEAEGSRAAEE
Take `COC(=O)c1ccc(NC(=O)CN(c2ccc(C)cc2)S(=O)(=O)c2c(C)n[nH]c2C)cc1`: the inhibition is 3.33%. In the case of `CSc1ncnc2c1ncn2CCCNCC1CCCCC1`, the inhibition is -2.89%. Regarding `C=C1c2c(Cl)ccc(O)c2C(O)=C2C(=O)[C@]3(O)C(O)=C(C(N)=O)C(=O)[C@@H](N(C)C)[C@@H]3[C@@H](O)C12` (stereo partly drawn), the inhibition is 20.6% (active). For `c1ccc(Cc2nn3c(Cn4cnc5ccccc54)nnc3s2)cc1`, the inhibition is 6.72%. Take `COC(=O)c1ccccc1OCC(=O)N1CCN(c2ccc(Cl)cc2)CC1`: the inhibition is 3.93%.

With `NS(=O)(=O)c1ccc(CCNC(=S)Nc2ccc(S(N)(=O)=O)cc2)cc1`, the inhibition is -1.51%.

For `CCc1nnc(NC(=O)C2CCN(C(=O)c3ccccc3C)CC2)s1`, the inhibition is -1.24%. Consider `CSc1ncnc2c1ncn2CC(=O)C1CCC2C3CCC4=CC(=O)CCC4(C)C3CCC12C` (stereo not drawn), for which the inhibition is 13.2% (active). Regarding `CN(C1CCS(=O)(=O)C1)S(=O)(=O)c1ccc2ccccc2c1` (stereo not drawn), the inhibition is 0.18%. Consider `O=C(Cn1cnc2cc([N+](=O)[O-])ccc2c1=O)NC(=O)NCc1ccccc1`, for which the inhibition is -4.46%. The value for `Cc1cc(=O)oc2cc(OCC(=O)N3CCN(c4ccc(F)cc4)CC3)c(Cl)cc12` was -4.94%; that for `O=C(Nc1ccc(S(=O)(=O)Nc2ncccn2)cc1)c1cncc(Br)c1` was 11.3% (active); that for `CNS(=O)(=O)c1ccc(NC(=O)Nc2ccc3c(c2)OCO3)cc1` was -0.38%.

Turning to `O=C(c1cn(-c2ccccc2)nc1-c1cc2ccccc2oc1=O)N1CCOCC1`, the inhibition was 8.23% (active). Turning to `Fc1cccc(Cl)c1COc1ccc(-c2nnco2)cc1`, the inhibition was 0.01%. As for `O=c1[nH]nc(Cc2ccccn2)c2ccccc12`, the inhibition is 1.04%. Regarding `O=C(NCCc1ccc(C(F)(F)F)cc1)c1ccc2c(c1)OCO2`, the inhibition is -1%. Turning to `CCOC(=O)c1cn[nH]c1NC(=S)Nc1ccccc1`, the inhibition is -0.64%. With `Cc1cc(NC(=O)CSCc2ccccc2C)no1`, the inhibition is -2.34%.

Regarding `CN(CC(=O)Nc1ccc(F)cc1)CC(=O)Nc1ccc(Cl)c(S(=O)(=O)N2CCOCC2)c1`, the inhibition is 5.07% (active). For the compound `N#Cc1ccccc1NC(=O)COc1c(Br)cc(Br)c2cccnc12`, the inhibition is -0.22%. Take `O=C(COc1ccc(S(=O)(=O)NCc2ccccc2)cc1)N1CCOCC1`: the inhibition was -6.66%.

On to `O=C(O)/C(=C/c1cccnc1)NC(=O)c1ccccc1`, for which the inhibition is -1.66%. In the case of `Cc1sc2ncn(CC(=O)NCCN(C)C)c(=O)c2c1S(=O)(=O)N1CCC(C)CC1`, the inhibition was -2.5%. On to `CNC(=S)NNC(=O)c1ccc(N(C)C)cc1`, for which the inhibition is 0.47%. For `NC(=O)C[C@@H]1NC(=O)CNC(=O)c2cc([N+](=O)[O-])cc(I)c2NCCC(C(N)=O)NC1=O` (stereo partly drawn), the inhibition is -0.35%. `CN1CCN(C(CNS(=O)(=O)c2cccs2)c2cccnc2)CC1` (stereo not drawn): the inhibition was 1.76%. Under `COc1cc(CNc2ncnc3c2ncn3[C@H]2CN(Cc3cccs3)C[C@@H](CO)O2)cc(OC)c1OC` stands 3.5%; under `CCc1cc2c(NC3CCCC3)ncnc2s1`, -2.86%; under `CN(Cc1c(F)cccc1Cl)C(=O)CNC(=O)c1ccc2c(c1)OCO2`, 34.7% (active). The value for `COc1cccc(-n2c(SCC(=O)NC3CCS(=O)(=O)C3)nc3ccccc3c2=O)c1` (stereo not drawn) was -0.16%; that for `O=C(COC(=O)c1ccccc1F)Nc1cc(S(=O)(=O)N2CCOCC2)ccc1N1CCCC1` was 0.95%. Under `Cc1nn(Cc2ccccc2)c(C)c1C(=O)N1CCN(CC(=O)Nc2ccccc2Cl)CC1` stands 2.44%; under `C[C@@H]1CN([C@@H](C)CO)C(=O)CCCn2nncc2CO[C@H]1CN(C)C(=O)Nc1ccc(C(F)(F)F)cc1`, -1.77%.

Turning to `COc1cc(C(=O)N/C(=C\c2cn(C)c3ccccc23)C(=O)N2CCOCC2)cc(OC)c1OC`, the inhibition was 3.65%.

As to `COC(=O)c1ccccc1NC(=O)CSc1ccccn1`, the inhibition was -0.76%. In the case of `Cc1cc(C(F)(F)F)nn1CC(=O)N1CCCC1`, the inhibition was -1.33%. Take `O=C(Oc1c(-c2ccco2)oc2ccccc2c1=O)c1cccnc1`: the inhibition was 0.23%. As to `COCCNC(=O)COc1ccc(N(C)S(=O)(=O)c2ccc3ccccc3c2)cc1`, the inhibition was 1.04%.

As for `C=CCN1C(=O)c2ccc(C(=O)N3CCC(C(=O)OCC)CC3)cc2C1=O`, the inhibition was 2.75%. Under `CCN(Cc1ccccc1)C(=O)CCS(=O)(=O)c1ccc2c(c1)oc(=O)n2C` stands -4.23%; under `OC[C@@H]1CN(Cc2ccc(Cl)cc2)C[C@H](n2cnc3c(NCc4ccncc4)ncnc32)O1`, 7.27% (active); under `COc1ccc(NC(=O)CSCc2ccc([N+](=O)[O-])cc2)cc1OC`, 0.28%. Turning to `COc1ccccc1C(CNC(=O)c1ccc(C)c(S(=O)(=O)N2CCCCC2)c1)N(C)C` (stereo not drawn), the inhibition was 1.36%. Under `NS(=O)(=O)c1ccc(CCNC(=O)Nc2ccc(Cl)cc2)cc1` stands 7.48% (active); under `CCCS(=O)(=O)Nc1c(C(=O)O)[nH]c2ccccc12`, 0.58%; under `Cc1ccccc1CN1CCN(CC(=O)NCc2ccccn2)C1=O`, -1.59%. As for `NC1=CC(=O)C(=O)c2cccnc21`, the inhibition was 17.2% (active). On to `COc1ccc(CNC(=O)c2c[nH]c3c(OC)cc(OC)cc3c2=O)cc1`, for which the inhibition was -2.41%. Regarding `COCCNC(=O)Nc1ccc2nc(-c3ccco3)c(-c3ccco3)nc2c1`, the inhibition is 8.86% (active). Regarding `O=C(CCN1C(=O)[C@H]2CC=CC[C@H]2C1=O)NCc1nc(-c2ccccc2)no1`, the inhibition was 4.64%. As for `CCCOc1ccc(C2C(C(=O)c3ccc(C)o3)=C(O)C(=O)N2CCCn2ccnc2)cc1` (stereo not drawn), the inhibition is -89.7%.

As to `O=C(NNc1c2ccccc2nc2ccccc12)c1cc2ccccc2cc1O`, the inhibition was 5.94% (active). On to `COc1ccc(CCC(=O)Nc2ccc(Cl)c(S(=O)(=O)N3CCOCC3)c2)cc1OC`, for which the inhibition was 0.12%.

`NC(=O)c1ccsc1NC(=O)COC(=O)Cc1n[nH]c(=O)c2ccccc12`: the inhibition is 1.63%. For the compound `Cc1ccccc1CN1C[C@@H]2C[C@@H](c3cn(C)nc3-c3ccccc3)N3CCC[C@@]23C1=O`, the inhibition was -1.71%. As to `O=S1(=O)CCN(C2CCCCCCCCCCC2)CC1`, the inhibition was 1.94%. Regarding `Cc1ccccc1-c1nnc(SCC(=O)NCc2ccc3c(c2)OCO3)n1C`, the inhibition was 0.29%.

`Cc1ccccc1-c1ccc2c(c1)O[C@@H](CN(C)Cc1ccc(C(=O)O)cc1)[C@@H](C)CN([C@H](C)CO)S2(=O)=O`: the inhibition is 1.11%. As for `COc1ccccc1C(=O)COC(=O)CSCC(=O)Nc1cc(C)on1`, the inhibition was -2.09%. The value for `C=CCn1c(SCC(=O)c2c(N)n(C)c(=O)n(C)c2=O)nc2sc(CC)cc2c1=O` was -0.41%; that for `CCOc1c2ccc(C(=O)NCc3ccc(OC(F)(F)F)cc3)cc2nn1C` was 3.17%.

With `COc1ccc(N(CC(=O)NC2CCCCC2)S(=O)(=O)c2c(C)[nH]c(=O)[nH]c2=O)cc1`, the inhibition was 0.98%. Consider `CC(=O)Nc1ccc(NC(=O)CN2C(=O)COc3ccc(S(=O)(=O)N4CCCCC4)cc32)cc1`, for which the inhibition was 2.56%. For `OCC[C@H]1C[C@@H](O)[C@H](O)[C@@]2(OCCc3ccccc32)O1`, the inhibition was 1.02%.

On to `Cc1nn(C)c(Cl)c1CN1CCC(Oc2ccc(C(=O)N3CCCC3)cc2)CC1`, for which the inhibition is -0.88%.

On to `Cc1cc2ccccc2n1CCNC(=O)COc1ccc2ccccc2c1`, for which the inhibition was 7.69% (active). As to `O=C(CSc1nc(C2CC2)nc2ccccc12)Nc1cccc(O)c1`, the inhibition is -0.76%. `Cc1ccc(C2CC(c3cccc(Br)c3)n3nc(N)nc3N2)cc1` (stereo not drawn): the inhibition is 1.76%. `CC(OC(=O)c1ccc(NC(=O)CC#N)cc1)C(=O)Nc1ccc(S(=O)(=O)N2CCCC2)cc1` (stereo not drawn): the inhibition was 2.43%. The value for `CCCCN(CC)CCNC(=O)c1[nH]c(C)c(C(C)=O)c1C` was 6.51%; that for `Cc1cc(=O)n2nc(N3CCCC(C(=O)N4CCN(C)CC4)C3)sc2n1` (stereo not drawn) was 1.05%.

Regarding `CC(OC(=O)/C=C/c1ccccc1)C(=O)Nc1ccc(C(N)=O)cc1` (stereo not drawn), the inhibition was 1.19%. For the compound `Cc1cccc(C)c1NC(=O)CSc1nnc(-c2ccccc2)n1Cc1ccc2c(c1)OCO2`, the inhibition is 8.78%. Turning to `O=C(Nc1ccc(OC(F)(F)F)cc1)c1ccc2c(c1)no[n+]2[O-]`, the inhibition is 6.4% (active). Under `CCCCCN(C(=O)CCC(=O)OCCOc1ccc(OC)cc1)c1c(N)n(CCCC)c(=O)[nH]c1=O` stands 1.88%; under `C#CCN(N(C)c1ncc(C(F)(F)F)cc1Cl)S(=O)(=O)c1ccc2ccccc2c1`, 0.28%; under `Oc1c(C(c2ccccn2)N2CCOCC2)ccc2cccnc12` (stereo not drawn), 27% (active). With `Cc1ccc(C)c(NC(=O)CN(C)C(=O)COc2ccc3ccccc3c2)c1`, the inhibition was 0.05%. Take `Cc1cccc(N(C)C(=O)CN2C(=O)COc3ccc(S(=O)(=O)N4CCCCCC4)cc32)c1`: the inhibition is 9.47% (active). `C[C@@H]1CN([C@H](C)CO)S(=O)(=O)c2ccc(C#C[C@@H](C)O)cc2O[C@@H]1CN(C)Cc1ccc(-c2ccccc2)cc1`: the inhibition is 36.5% (active). Regarding `Cc1ccc(S(=O)(=O)CCC(=O)OCC(=O)N(C)C2CCS(=O)(=O)C2)cc1` (stereo not drawn), the inhibition was 6.74%.

Consider `CCOc1ccc(-n2c(SCC(=O)NC3CCS(=O)(=O)C3)nnc2-c2cccnc2)cc1` (stereo not drawn), for which the inhibition was 5.73% (active). Regarding `O=C(C1CCCN(S(=O)(=O)c2ccc([N+](=O)[O-])cc2)C1)N1CCCCC1` (stereo not drawn), the inhibition was 1.73%.

On to `Cc1nn(CC#N)c(=O)n1N(C)c1ncc(C(F)(F)F)cc1Cl`, for which the inhibition is 2.69%. Regarding `COc1cc2c(cc1CNC[C@H]1O[C@@H](n3cnc(C(N)=O)n3)[C@H](O)[C@@H]1O)OCO2`, the inhibition is -2.98%.

Consider `O=c1cc(CO)oc(CN2CCC(Cc3ccccc3)CC2)c1O`, for which the inhibition is 30.9% (active). The value for `O=C(Nc1ccc2c(c1)[C@@H]1C[C@@H](CC(=O)N3CCCCC3)O[C@@H](CO)[C@@H]1O2)NC1CCCCC1` was 2.19%.

For orientation: inhibition means the drop in the measured response relative to a control, in per cent.
